Data: PubChem BioAssay AID2241 (Broad Institute, 2010)
Out of some 21,000 compounds screened, about 110 (0.52%) were called active.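 Rule for the calls: active = most replicate scores above 10, or exactly half above 10 with mean activity above 10; inconclusive = mean activity below 10 while half the replicates exceed 10; inactive = most replicate scores below 10.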 What follows is part of a selection rich in actives, with near analogues and random picks from the rest.

Test: inducers of caspase activity in MEF A1-2A-BIM cells, primary screen, A1 inhibitor project, cell-based, CaspaseGlo luminescence (AID 2241);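 note: effector caspase 3 and 7 activity cleaving a DEVD luciferin substrate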
Conditions: caspase-Glo luminescence, 3 h, active compounds read high, percent of clofoctol signal, DMSO as zero, concentration not given here

Caspase activation, inactive:
Cc1cccc(NC(=O)C2C3CC/C=C\CCC32)c1 (configuration not stated) 1.35%
O=C(Nc1nccs1)C1CCCN(C(=O)c2cnn(-c3ccccc3)c2-n2cccc2)C1 (configuration not stated) 0.381%
CC(=C\c1ccccc1)/C(C)=N/O 0.142%
CCCCn1c2nc3ccccc3nc2c2c(N)ncnc21 -0.174%
C[C@@H]1CN([C@H](C)CO)C(=O)c2cc(NC(=O)C3CCCCC3)ccc2O[C@@H]1CN(C)CC1CCCCC1 0.287%
CC(=O)Nc1ccc(S(=O)(=O)CCO)cc1 2.64%
Cc1ccc(C(=O)NC(NCc2ccco2)(C(F)(F)F)C(F)(F)F)cc1 -0.256%
O=C(/C=C/c1ccccc1)NCCCCNCCCNC(=O)/C=C/c1ccccc1 -0.0105%
O=C(NCc1ccc2c(c1)OCO2)c1ccc(Cl)cc1 -0.323%
CCSC1=C(C#N)C(=O)NCS1 0.116%
COc1ccc(NC(=O)N(C)C[C@H]2Oc3ccc(NS(=O)(=O)c4ccc(F)cc4)cc3C(=O)N([C@@H](C)CO)C[C@@H]2C)cc1 -0.29%
O=C(c1cccc(Cl)c1)N(Cc1ccccc1)Cc1ccccc1 -0.527%
CC1CCN(C(=O)Cn2cnc3c(cnn3-c3ccccc3)c2=O)CC1 -0.191%
CCOC(=O)c1cn(CC)c2cc(F)c(F)cc2c1=O 0.158%
C[C@@H]1CN([C@H](C)CO)C(=O)c2cc(N(C)C)ccc2O[C@@H]1CN(C)S(C)(=O)=O 1.19%
CCn1c(=O)c2c(n3c(SCC(N)=O)nnc13)-c1ccccc1CC21CCCCC1 1.18%
O=C1c2ccccc2C(=O)C1c1cc(=O)[nH]c2c1ccc1ccccc12 -0.299%
O=C(Nc1ccc(S(=O)(=O)Nc2nccs2)cc1)N1c2ccccc2Sc2ccccc21 0.0197%
CCN(CC)C(=S)SCc1nc(N)nc(Nc2ccccc2)n1 0.133%
O=c1c2ccccc2nc(SCc2ccc(F)cc2)n1-c1ccccc1 -0.926%
COc1ccc(CCn2c(C)nc(=O)c(-c3ccccc3)c2C)cc1OC 0.553%
COc1cc(C2OC(c3ccc(O)c(OC)c3)C(C)(O)C2C)ccc1O (configuration not stated) 0.0643%
C[C@@H]1CN([C@H](C)CO)C(=O)c2cc(NS(=O)(=O)c3ccc(F)cc3)ccc2O[C@@H]1CN(C)C(=O)Nc1cccc2ccccc12 -0.274%
C[C@@H]1CN([C@@H](C)CO)C(=O)c2cc(NS(=O)(=O)c3ccccc3)ccc2O[C@H]1CN(C)CC1CC1 -0.166%
CCOC(=O)c1c(C)n(O)c2ccc3nonc3c12 -0.716%
C[C@H]1CN([C@@H](C)CO)C(=O)c2cc(NS(C)(=O)=O)ccc2O[C@@H]1CN(C)S(=O)(=O)c1ccc(Cl)cc1 -0.347%
Cc1noc(C)c1NC(=O)N(C)C[C@@H]1Oc2ccc(NS(C)(=O)=O)cc2C(=O)N([C@H](C)CO)C[C@@H]1C -0.083%
Cc1cccc(N2CCN(C(=O)CCn3c(=S)[nH]c4cc5c(cc4c3=O)OCO5)CC2)c1C -1.1%
O=C(Sc1ccc(Oc2ccc(SC(=O)c3ccco3)cc2)cc1)c1ccco1 1.99%
COC(=O)C1=C(C)Nc2c(c(=O)n(C)c(=O)n2C)C1c1cccc(OCc2ccccc2)c1 (configuration not stated) 0.0517%
CCN(CCCn1c(=S)[nH]c2cc3c(cc2c1=O)OCO3)c1cccc(C)c1 0.124%
Cc1ccc(S(=O)(=O)c2no[n+]([O-])c2S(=O)(=O)c2ccc(C)cc2)cc1 -3.56%
CNC(=O)CSc1nc2ccccc2[nH]1 0.45%
CC(=O)Oc1ccc(C2OCC3C(C)C=C(C)C2C3C)cc1 (configuration not stated) 0.946%
CCC(=O)c1ccc(OC(=O)C2c3ccccc3Oc3ccccc32)cc1 -0.0959%
CC(C)(C)c1ccc(/C=C/C(=O)NC2CCS(=O)(=O)C2)cc1 (configuration not stated) -0.861%
NC(=O)N1CCc2ccccc21 0.412%
Oc1c(Cl)cc(Cl)cc1C1Nc2cc(C(F)(F)F)ccc2-n2cccc21 (configuration not stated) -0.566%
COc1ccc(N/C(N)=N/c2nc(CSc3nc4ccccc4s3)cc(=O)[nH]2)cc1 -0.646%
C[C@H](CO)N1C[C@H](C)[C@H](CN(C)S(=O)(=O)c2cccs2)Oc2ccc(NS(=O)(=O)c3ccccc3)cc2C1=O -0.0772%
c1ccc(CSc2ccc(-c3ccncc3)nn2)cc1 0.0365%

Caspase activation, active:
O=C(Nc1cccc(-c2nc3ccccc3o2)c1)c1ccc(Br)cc1 14.9%
